Screening results deposited in PubChem by The Scripps Research Institute Molecular Screening Center.
A selection: hits, their analogues and other compounds. The true share with any hit is near 3.5%.
TEAD-YAP block = TEAD-YAP interaction inhibition, primary screen, TEAD-YAP interaction inhibitor project, luminescence, HEK-TIYL cells. inhibition, % at 9.12 µM. 640,000 compounds, 1.4% hits. TEAD-Gal4/YAP UAS-luciferase luminescence; in the data active means inhibition above about 32%;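 further: 0% = median of test compound wells and 100% = reference inhibitor wells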
GPR151 ag = activators of human GPR151, primary screen, cell-based, PathHunter beta-arrestin, luminescence. G-protein coupled receptor 151 (Homo sapiens), Q8TDV0. activation, % at 11.2 µM. AID 1508602, 2020. 650,000 compounds, 1% hits. PathHunter beta-arrestin GPR151 cells; in the data active means activation above about 4.9%;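 further: 0% = median of compound wells and 100% = cells with positive control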
Target sequence (Q8TDV0 whole entry, looked up): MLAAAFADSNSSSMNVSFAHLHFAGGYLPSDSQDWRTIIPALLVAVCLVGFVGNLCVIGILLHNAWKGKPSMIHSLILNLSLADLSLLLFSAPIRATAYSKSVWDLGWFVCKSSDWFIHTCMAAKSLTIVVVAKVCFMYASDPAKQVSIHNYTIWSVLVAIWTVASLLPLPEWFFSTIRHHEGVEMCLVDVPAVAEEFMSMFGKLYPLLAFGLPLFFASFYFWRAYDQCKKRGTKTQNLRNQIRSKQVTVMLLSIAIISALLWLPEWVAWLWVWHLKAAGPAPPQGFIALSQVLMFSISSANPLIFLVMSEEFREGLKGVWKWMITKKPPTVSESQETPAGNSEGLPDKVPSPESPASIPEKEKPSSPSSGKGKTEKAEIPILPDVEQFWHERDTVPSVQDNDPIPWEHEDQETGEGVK
MITF inh = MITF inhibitors, primary screen, biochemical, AlphaScreen, human; AlphaScreen MITF homodimerization, bead proximity signal; inhibition, % at 2.6 µM; 650,000 compounds, 0.91% hits; AID 1259374, 2018; in the data active means inhibition above about 50%;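 further: 0% = vehicle wells with protein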
FBW7 act = FBW7 E3 ligase activators, primary screen, biochemical, AlphaScreen, human | F-box/WD repeat-containing protein 7 (Homo sapiens), Q969H0 | AlphaScreen FBW7–phospho-cyclin E peptide binding, activator screen | normalized activity (activation), % at 26.1 µM | 650,000 compounds, 0.13% hits; in the data active means normalized activity above about 1.9%;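 further: purified mutant Fbw7 with reduced substrate affinity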
GPR151 conf act = GPR151 activators, triplicate retest, confirmation, cell-based, PathHunter beta-arrestin, luminescence | shares compounds with GPR151 ag | GPR151 PathHunter beta-arrestin cells, 90 min; % of EA-reagent control over plate median | activation, % at 11.2 µM | 6,700 tested, under 10 active | AID 1508609, 2020;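 active means mean percent activation across replicates above the confirmation screen cutoff of 4.91%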
GPR119 ag = GPR119 activators in beta-arrestin cells, counter-screen for GPR151 activator project, cell-based, PathHunter beta-arrestin, luminescence, triplicate. 6,700 compounds, 0.3% hits. 90 min; 0 = compound-well median, 100 = enzyme-acceptor control. shares compounds with GPR151 ag. activation, % at 11.2 µM;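 active means mean percent activation in the counterscreen above 29.09%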;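 further: counterscreen on off-target GPR119 to flag nonselective hits from the GPR151 activator screen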
Numbers without * were called inactive; . = no result shown.

SMILES	TEAD-YAP block	GPR151 ag	MITF inh	FBW7 act	GPR151 conf act	GPR119 ag
COc1ccc(-c2noc(CC(=O)Nc3ccc(C(C)C)cc3)n2)cc1	-6.1	6.0*	2.3	0.1	0.6	2.1
c1ccc(CCCN2CCN(C3CCN(Cc4ccccc4)CC3)CC2)cc1	-8.2	-0.2	-4.6	0.1	.	.
CS(=O)(=O)N(CC(=O)NC1CC1)c1ccc(F)c(Cl)c1	1.0	5.6*	-4.6	0.0	1.4	16.3
O=C(Cn1[nH]c(=O)c2ccccc2c1=O)Nc1cccnc1	1.0	18.6*	-14.0	-0.1	0.7	-4.4
CCOC(=O)c1ccc(NC(=O)CC2C(=O)N(c3ccc(OC)cc3)C(=S)N2CCCN2CCN(CC)CC2)cc1 (stereo unspecified)	-11.3	-0.7	-5.8	0.0	.	.
O=[N+]([O-])c1cccc(S(=O)(=O)NCc2ccco2)c1	12.6	2.8	10.9	0.0	.	.
O=[N+]([O-])c1ccc(Oc2ccc(S(=O)(=O)Nc3ccccc3)cc2)cc1	24.2	0.8	-10.8	0.0	.	.
CCOc1ccc(NC(=O)c2cccnc2)c([N+](=O)[O-])c1	46.2*	5.8*	-0.5	0.0	1.0	8.5
CS(=O)(=O)N(CC(=O)Nc1cccnc1)c1ccc(C23CC4CC(CC(C4)C2)C3)cc1	0.8	0.1	12.9	0.0	.	.
S=c1nc2c(n[nH]1)c1ccccc1n2CCc1ccccc1	4.0	6.5*	7.2	-0.3	1.9	7.2
c1ccc2c(c1)CCN(CCCNc1nc3ccccc3n3nnnc13)C2	-8.6	6.7*	0.9	-0.1	-0.3	-6.8
CC(C)CC(NC(=O)C1CCC(C)CC1)C(=O)Nc1cccnc1 (stereo unspecified)	13.0	7.4*	10.5	-0.1	-1.3	-11.2
Cc1ccc(C(=O)N2CCN3C(=O)[C@H](COCc4ccccc4)NC(=O)[C@H]3C2)cc1F	6.9	-0.6	2.8	0.3	.	.
CC(=O)c1cccc(NC(=O)COc2c(C)cccc2C)c1	-6.5	5.2*	-13.6	-0.3	-0.2	-11.5
COc1ccccc1CNCc1c(C(=O)O)[nH]c2ccccc12	5.2	1.7	9.2	-0.1	.	.
COc1ccc(C(=O)NCCOc2cc(C)cc(C)c2)cc1OC	11.0	-0.7	12.4	0.0	.	.
Cc1nnc(SCc2cc(=O)n3[nH]cnc3n2)s1	11.2	5.7*	14.4	0.0	-1.0	-5.2
O=c1oc2c(CN3CCOCC3)c(O)ccc2cc1-c1ccc(F)cc1	-3.6	14.2*	7.3	0.7	-0.4	-2.7
COC(=O)c1cc(OC)c(OC)cc1NC(=O)CCN1C(=O)c2ccccc2C1=O	-0.9	5.9*	-8.4	-0.1	-0.2	1.8
O=S(=O)(c1ccc(F)c(F)c1)N1CCCc2ccccc21	9.5	0.8	18.5	0.6	.	.
C=CCn1cnc2c(nnn2-c2cc(C)cc(C)c2)c1=O	-15.8	9.4*	-7.9	0.0	1.2	9.0
c1cnc2ccc(Nc3nc(NC4CC4)c4ncn(-c5ccsc5)c4n3)cc2c1	8.7	1.3	18.3	-0.2	.	.
COCC1CCCCN1Cc1nc(-c2ccc(OC)c(OC)c2OC)no1 (stereo unspecified)	-2.1	0.6	-7.8	-0.1	.	.
O=c1[nH]nc(SCc2cccc(Oc3ccccc3)c2)c(=S)[nH]1	4.1	-1.3	4.8	0.0	.	.
CCc1ccccc1Nc1nncc(=O)[nH]1	10.5	7.2*	-1.0	0.0	-1.6	-9.5
CC(=O)c1ccc(NC(=O)c2cnn3c(C(F)(F)F)cc(-c4ccco4)nc23)cc1	5.8	6.8*	16.7	0.1	-0.3	-9.3
O=C(Nc1nnc(N2CCCC2)s1)Nc1ccccc1Br	-23.2	5.5*	0.2	0.1	-0.4	-4.0
O=C(CN1CCOCC1)Nc1ccc(Br)cn1	10.5	-0.8	-2.1	-0.1	.	.
